Several values for one entry are separate records, joined by “and”; a condition that tells them apart may be missing. Equal entries are not always repeated. Among all 340,000 compounds or so, about 4,500 (1.3%) were called active. About 5% were inconclusive and are not listed. The call rests on the fitted dose curve; in most records, active means well fitted inhibition curve with a large enough effect; inconclusive means small, poorly fitted or top-dose-only effect, or another doubt; inactive means no such curve, though single readings can be large or run the other way. Only a selection was taken, and actives are over-represented in it overall. Where a structure was tested more than once in an assay, its records may differ in their call.
Biological target: DNA polymerase beta (Homo sapiens) (UniProt P06746)
Experiment: qHTS Assay for Inhibitors of DNA Polymerase Beta
Settings: Pol beta primer extension/strand displacement, fluorescence kinetic; series mostly up to 114 µM; activity change, negative = inhibition: at the top concentration
Procedure, shortened: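 Reaction started by 50 nM substrate onto compound-treated Pol beta (10 nM, 15 min preincubation, room temperature); plates read at 0 min and 10 min. Normalized concentration-effect data fitted by four-parameter Hill equation.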
On the % scale 0 is the no-effect control and ±100 the full control effect; potency means the concentration at half of the fitted maximal effect.

Structure (SMILES)	activity change, negative = inhibition	Potency
Cc1ccc(C2c3[nH]c4ccccc4c3CCN2C(=O)c2cccc(C)c2)cc1 (centres undefined)	3.32% (inactive)	–
CC(C)(C)C1C/C(=C/c2ccco2)C(=O)/C(=C/c2ccco2)C1 (centres undefined)	–	10 µM (active)
COc1cccc(CNS(=O)(=O)c2ccc3c(c2)CC(C)N3C(C)=O)c1 (centres undefined)	10.6% (inactive)	–
CCc1ccc(N(CC)C(=O)CCn2cnc3onc(-c4ccc(F)cc4)c3c2=O)cc1	11.9% (inactive)	–
CCCS(=O)(=O)Nc1cccc(-c2cn3ccsc3n2)c1	-12.8% (inactive)	–
CCc1nn(CC(=O)N2CCN(CC)CC2)c(=O)c2cccn12	1.16% (inactive)	–
CCN1CCN(CCCNC(=O)c2ccc3c(c2)sc2nc(-c4ccc(OC)cc4)cn23)CC1	0.356% (inactive)	–
O=c1c2ccccc2oc2nc(C3CCCCC3)n(Cc3ccco3)c(=O)c12	-1.37% (inactive)	–
COc1ccccc1N1CCN(CC(=O)NC(=O)NCc2ccco2)CC1	19.7% (inactive)	–
CC(=O)OC1=C(C(C)=O)N(Cc2ccccc2)S(=O)(=O)c2ccccc21	18.8% (inactive)	–
NC(=O)c1c(NC(=O)CSc2nc(N)cc(=O)[nH]2)sc2c1CCCC2	-5.47% (inactive)	–
CCc1ccccc1NC(=O)Cn1c(=O)n(-c2cccc(C)c2)c(=O)c2c1c1cc(OC)ccc1n2C	1.55% (inactive)	–
Cc1ccccc1CNC(=O)CCCn1nc(C)c2sc3ccccc3c2c1=O	-3.26% (inactive)	–
COc1ccc(NC(=S)NCc2cccs2)c(OC)c1	0.939% (inactive)	–
O=C(NCCSc1ccccc1)c1ccco1	6.21% (inactive)	–
COC(=O)c1sc2ncccc2c1-n1c(C)ccc1C	14.6% (inactive)	–
COc1ccc(N2CCN(c3nc(-c4ccccc4F)nc4ccccc34)CC2)cc1	-10.7% (inactive)	–
CC(/C=C/C1(O)C(C)CC(=O)CC1(C)C)OC1OC(CO)C(O)C(O)C1O (centres undefined)	–	28.2 µM (active)
CCN1CCN(C(c2ccc(C)cc2)c2c(O)cc(C)n(Cc3ccco3)c2=O)CC1 (centres undefined)	-20% (inactive)	–
O=C(Cc1ccc([N+](=O)[O-])cc1)N/N=C/c1ccco1	5.52% (inactive)	–
O=C(CCS(=O)(=O)c1ccc(Br)cc1)NCCc1ccc(Cl)cc1	–	39.8 µM (active)
CCOc1ccc2nc(N3CCCC(C(=O)Nc4cc(C)ccc4C)C3)sc2c1 (centres undefined)	1.66% (inactive)	–
COc1ccc(Cc2nnc(NC(=O)Cc3cccs3)s2)cc1	–	2 µM (active)
CO/N=C(\C(=O)N[C@@H]1C(=O)N2C(C(=O)O)=C(COC(C)=O)CS[C@H]12)c1csc(N)n1 (stereo in doubt)	–	inactive and 25.1 µM (active)

Structure (SMILES)	activity change, negative = inhibition	Potency
CCOc1ccccc1/C=c1\sc2nc(-c3ccco3)nn2c1=O	–	11.2 µM (active)
COc1ccc(OC(C)C(=O)NCCc2nc3ccccc3[nH]2)cc1 (centres undefined)	3.64% (inactive)	–
COc1ccc(NS(=O)(=O)c2cc3c4c(c2)CC(=O)N4CCC3)cc1Cl	1.58% (inactive)	–
CCC(=O)N1CCc2cc(S(=O)(=O)NC(CC(C)C)C(=O)NCCc3cccc(C)c3)ccc21 (centres undefined)	-3.09% (inactive)	–
CCOc1cccc2cc(-c3cn4c(n3)sc3cc(C)ccc34)c(=O)oc12	50.3% (inactive)	–
COc1ccccc1NC(=O)C1=C(C)Nc2nc(SCC(=O)c3ccc(C)cc3)nn2C1c1ccccc1C (centres undefined)	-15.8% (inactive)	–
Cc1ccc(/C=C(\C#N)C(=O)Nc2cccc3ncccc23)o1	–	3.16 µM (active)
CCOc1ccccc1NC(=O)CN1CCCN(Cc2cccc(Cl)c2)S1(=O)=O	1.06% (inactive)	–
CCOc1ccc(NC(=O)C2CCN(C(=O)N3CCOc4ccccc43)CC2)cc1	10.2% (inactive)	–
COc1ccc(OC)c2sc(N3CCN(C(=O)C4COc5ccccc5O4)CC3)nc12 (centres undefined)	30.1% (inactive)	–
COc1ccccc1N1CC(C(=O)Nc2nnc(SCC(=O)NCC3CCCO3)s2)CC1=O (centres undefined)	-12.3% (inactive)	–
O=C(CSc1nccn1-c1ccc(F)cc1)Nc1cccc2ccccc12	18.6% (inactive)	–
C=CCOC(=O)C1=C[C@@H](c2ccccc2)C[C@@H](OCc2ccc(CO)cc2)O1	-3.45% (inactive)	–
COc1cc(-c2noc(-c3ccc(N4CCCC4)c([N+](=O)[O-])c3)n2)cc(OC)c1OC	-15.3% (inactive)	–
COc1ccccc1/C=C/c1nc(C#N)c(NC(C)c2ccccc2)o1 (centres undefined)	17.7% (inactive)	–
COc1ccc(-c2nc3sc(CCNC(=O)C(C)(C)C)c(C)n3n2)cc1	13.6% (inactive)	–
NC(=O)c1c(NC(=O)CSc2nnc(-c3ccco3)n2N)sc2c1CCCC2	–	39.8 µM (active)
Cc1ccc2nc(-c3ccncc3)cc(C(=O)Nc3ccc(OC(F)F)cc3)c2c1	–	8.91 µM (active)
Cc1cccc(C2CC(=O)Oc3c2c(=O)n(C)c2ccccc32)c1 (centres undefined)	0.545% (inactive)	–
O=C(CSc1ccc(-c2ccco2)nn1)Nc1cccc(F)c1	-29.3% (inactive)	–
Cc1ccc(CN2CCC(CNC(=O)c3cnn(-c4ccccc4Cl)c3C3CCN(C(=O)OC(C)(C)C)CC3)CC2)cc1	3.23% (inactive)	–
CC(C)(C)c1ccc(C(=O)NCC(c2ccco2)S(=O)(=O)c2ccc(F)cc2)cc1 (centres undefined)	-18.4% (inactive)	–
CCc1ccccc1NC(=O)CSc1nnc(-c2ccccc2)c(-c2ccccc2)n1	3.25% (inactive)	–
CCN1/C(=C/c2ccc3ccc(C)cc3[n+]2CC)Sc2ccccc21	–	31.6 µM (active)

Structure (SMILES)	activity change, negative = inhibition	Potency
O=C(Cn1cnc2ccccc21)N/N=C/c1ccco1	10.1% (inactive)	–
Cc1ccc(OCCn2c(CNc3ccccc3C)nc3ccccc32)cc1	-1.75% (inactive)	–
O=C(CSCc1cnn(-c2ccccc2)c1-n1cccc1)NCc1ccc(Cl)cc1	-18.2% (inactive)	–
COc1ccc(OCC(=O)Nc2ccc(NC(=O)c3ccco3)c(C)c2)cc1	4.19% (inactive)	–
CS(=O)(=O)c1ccc2c(c1)SC1=NC(=O)/C(=C/c3ccco3)C(=N)N12	–	31.6 µM (active)
CC(C)(C)c1ccc(OCC(=O)N2CCC(c3nc4ccccc4s3)CC2)cc1	10.9% (inactive)	–
Cc1ccc(OCC(=O)NCCCNC(=O)c2ccco2)cc1C	17.8% (inactive)	–
Cc1cccc(N2CCN(C(=O)c3cccc(S(=O)(=O)N4CCc5ccccc5C4)c3)CC2C)c1 (centres undefined)	2.53% (inactive)	–
O=C1N/C(=C/c2cccn2-c2ccccc2)C(=O)N1c1cccc(Cl)c1	16.2% (inactive)	–
C#CC(C)(CC)NC(=O)Cn1nnc(-c2ccc(OCc3c(F)cccc3Cl)cc2)n1 (centres undefined)	-7.54% (inactive)	–
CCOc1ccccc1C(=O)NC1(C(F)(F)F)C(=O)Nc2c1c(=O)[nH]c(=O)n2-c1ccc(F)cc1 (centres undefined)	0.604% (inactive)	–
Cc1cccc(NC(=O)c2ccc(F)c(S(=O)(=O)N(C)C3CCCCC3)c2)c1	1.39% (inactive)	–
Cc1ccc(C(=O)Oc2coc(CSc3nnc(NC(=O)c4cccs4)s3)cc2=O)cc1C	–	20 µM (active)
Cc1ccc(SCC(=O)NC(=O)NCc2ccco2)c(C)c1	–	25.1 µM (active)
COc1ccc(OC)c(CNC(=O)CN2C(=O)CCn3nc(-c4cn(C)c5ccccc45)cc32)c1	-1.15% (inactive)	–
CCC(=O)Nc1cccc(-c2nc3cc(C)ccc3o2)c1	-23.2% (inactive)	–
Cc1cc(NC(=O)CSc2nc3cc(Cl)ccc3c(=O)n2Cc2ccco2)no1	-0.389% (inactive)	–
COc1ccc(S(=O)(=O)NCC(c2ccc(N(C)C)cc2)N2CCCC2)cc1 (centres undefined)	1.79% (inactive)	–
Cc1cccc(-n2c(C)cc(/C=N\NC(=O)c3cccs3)c2C)c1	6.08% (inactive)	–
CCc1cccc(C)c1Nc1c(-c2ccc(N(C)C)cc2)nc2ncccn12	-0.565% (inactive)	–
Cc1nc2c(c(=O)n1Cc1ccco1)c1nc3ccccc3nc1n2Cc1ccccc1	–	20 µM (active)
COc1cc(C(=O)N2CCN(c3ccc(Nc4ccc(C)cc4)nn3)CC2)cc(OC)c1OC	11.6% (inactive)	–
O=C(NC1CCCCC1)C1CCCN(S(=O)(=O)c2ccc(Br)s2)C1 (centres undefined)	38% (inactive)	–
O=C(CC1N=C2c3ccccc3N=C(SCc3cccc(Cl)c3)N2C1=O)NCc1ccc2c(c1)OCO2 (centres undefined)	1.32% (inactive)	–

Structure (SMILES)	activity change, negative = inhibition	Potency
CCOc1ccc(NC(=O)C/C(C)=N/NC(=O)Cc2cccs2)cc1	31% (inactive)	–
Cc1ccc(OCCCC(=O)Nc2ccc(S(=O)(=O)Nc3cc(C)nc(C)n3)cc2)cc1	16.7% (inactive)	–
COc1ccc(OC)c(NC(=O)Cc2cccs2)c1	–	50.1 µM (active)
Cc1cccc(-n2ccnc2SCC(=O)Nc2cccc3ccccc23)c1C	10.7% (inactive)	–
O=C(NCc1ccccc1Cl)c1cccn1-c1nnc(N2CCCCC2)s1	-19.8% (inactive)	–
CC(C)C(c1nnnn1C1CCCCC1)N1CCN(C(=O)c2ccco2)CC1 (centres undefined)	23.6% (inactive)	–
CCCCc1nn2c(=O)cc(COC(=O)c3cccc(NC(=O)COc4ccccc4)c3)nc2s1	1.33% (inactive)	–
CC(=O)c1ccc(N2CCN(C3C(=O)c4ccccc4N3C(C)=O)CC2)cc1 (centres undefined)	50.8% (inactive)	–
CCNC(=S)N1CCC(c2nc3cc(C)c(C)cc3[nH]2)CC1	37.3% (inactive)	–
Cc1c(C(=O)N/N=C/c2ccccc2)[nH]c2c([N+](=O)[O-])cccc12	-0.401% (inactive)	–
CSC1=N/C(=C\C=C\c2cccs2)C(=O)S1	–	20 µM (active)
C/C(=N\Nc1ncc(Cl)cc1Cl)c1cccs1	-23.8% (inactive)	–
CCOc1cc(-c2nnc(SCC(=O)NC3CCCCC3)nc2-c2ccc(OC)c(OCC)c2)ccc1OC	2.16% (inactive)	–
CC(Nc1ccc(-c2nc(-c3ccco3)no2)cc1[N+](=O)[O-])c1ccccc1 (centres undefined)	–	20 µM (active)
Fc1ccc(Nc2nc(SCc3ccccc3Cl)nc3ccccc23)cc1	4.9% (inactive)	–
COC(=O)c1ccccc1NS(=O)(=O)c1ccc2c(c1)CCCN2C(C)=O	29% (inactive)	–
COc1ccc(C(=O)Nc2cc(C)ccc2NC(=O)COc2ccccc2)cc1	1.19% (inactive)	–
O=C(Nc1nnc(Cc2ccc(Cl)cc2)s1)c1cccnc1	–	22.4 µM (active)
CCc1ccc(NC(=O)c2sc3nc4c(cc3c2N)CN(CC)CC4)cc1	-13.7% (inactive)	–
O=c1nc2s/c(=C\c3ccco3)c(=O)n2nc1Cc1ccccc1	–	14.1 µM (active)
COc1cccc(C(=O)NC2=NC(c3ccc(N(C)C)cc3)CC(=O)N2)c1 (centres undefined)	0.969% (inactive)	–
O=C(NCCc1csc(-c2ccc(C(F)(F)F)cc2)n1)C(=O)Nc1ccc(F)c(Cl)c1	9.52% (inactive)	–
